The results in this text go back to PubChem BioAssay AID463173 (ICCB-Longwood Screening Facility, Harvard Medical School, 2010).

Out of some 52,000 compounds screened, about 4,300 (8.3%) were called active. The sample holds actives, similar compounds and a random draw of the others, so the mix is not that of the screen. Rule as the data show it: active = survival mostly below about 52% (no sharp cut-off); inactive = mostly above about 56%.

The experiment deals with DeltatarO mutant. Kind of experiment: S. aureus survival, RN4220 and DeltatarO strains – OD600, teichoic acid synthesis inhibitors, primary screen (AID 463173). The settings on record: S. aureus RN4220 wild type/DeltatarO growth, OD600, 18 h, stronger effect = lower value, screened at 18.75 µg/mL (by protocol).
For the compound `O=C(COC(=O)c1cc(-c2cccs2)nc2ccccc12)c1ccccc1`, the survival was 45% (inactive).
To `CCc1nc2cccnc2n1-c1ccc(CC(=O)Nc2cccc(C)c2C)cc1` belongs 81% (inactive); to `CCOCCn1ccc2c(OCC(=O)Nc3cccc(F)c3)cccc2c1=O`, 91% (inactive).
To `COc1ccc(CCCc2nnc(SCC(=O)Nc3ccc(OC)cc3)o2)cc1` belongs 65% (inactive); to `COc1ccc(-c2nn3c(=O)cc(CN4CCN(C(=O)Nc5cc(C)ccc5C)CC4)nc3s2)cc1`, 99% (inactive); to `CCOC(=O)c1cc(-c2ccc(C)cc2)n(CCC(=O)NCc2ccccc2)c1C`, 108% (inactive).
To `COc1cccc(C(=O)Nc2c(C(=O)c3ccc(F)cc3)oc3ccccc23)c1` belongs 66% (inactive).
`O=C(CN1CCC(n2nnc3ccccc32)CC1)N(C1CCCCC1)C1CCCCC1`: the survival is 100% (inactive).
Under `Cc1cccc(C)c1OCc1nc2c3cnn(-c4ccccc4F)c3ncn2n1` stands 109% (inactive); under `CCOC(=O)c1cc2c(=O)n3ccccc3nc2n(CC(C)C)c1=NC(=O)C(C)(C)Oc1ccc(Cl)cc1`, 31% (active); under `CCOc1ccc(NC(=O)CCc2c(C)nc3cc(-c4ccc(Cl)cc4)nn3c2C)cc1`, 35% (active).
To `COc1ccc(-n2nc3cc(C)c(NC(=O)c4ccc(C)cc4C)cc3n2)cc1Cl` belongs 83% (inactive); to `CCc1ccc(/C=C(/C#N)c2nc(-c3ccc(C)cc3)cs2)cc1`, 8% (active); to `Fc1ccc(Nc2nc(Nc3ccc(F)cc3)nc(N3CCOCC3)n2)cc1`, 87% (inactive).
Under `O=C(O)c1ccc(C2Nc3ccccc3-c3nnc(SCc4ccc(Cl)cc4)nc3O2)cc1` (stereo not drawn) stands 85% (inactive); under `CCc1ccc(NC(=O)N(Cc2cn(CC)c3ccccc23)C2CCCCC2)cc1`, -13% (active); under `Cn1c(CNC(=O)CSc2n[nH]c(-c3ccccc3)n2)nc2ccccc21`, 89% (inactive).
Consider `CC(Cc1ccccc1)N=C1NS(=O)(=O)c2ccccc21` (stereo not drawn), for which the survival was 81% (inactive).
Under `CCN(CC)c1ccc2cc(-c3nc(-c4cccs4)no3)c(=O)oc2c1` stands 83% (inactive).
To `COc1ccccc1N1CCN(c2cc(C)nc3nncn23)CC1` belongs 81% (inactive).
Under `O=C(CCn1cnc2onc(-c3ccc(F)cc3)c2c1=O)Nc1cccc(C(F)(F)F)c1` stands 96% (inactive).
Regarding `CN1C(=O)/C(=C/c2cccs2)SC1=S`, the survival is 113% (inactive).
Under `O=S(=O)(c1ccccc1)c1nc(-c2ccccc2Cl)oc1N1CCCCCC1` stands 27% (active); under `O=C(Cn1c(-c2cccs2)cc2cc(Cl)ccc21)N1CCN(c2ccccc2)CC1`, 78% (inactive); under `Cc1c(C(=O)Nc2ccncc2)oc2ccccc12`, 98% (inactive).
Under `Cc1cccc(-c2noc(-c3ccc(N4CCOCC4)c([N+](=O)[O-])c3)n2)c1` stands 67% (inactive).
To `Cc1cc(NCCN(C)C)n2nc(C)c(-c3ccccc3)c2n1` belongs 93% (inactive); to `N#CC1=C(N)NC(SCC(=O)Nc2ccc(Br)cc2)=C(C#N)C12CCCCC2`, 12% (active); to `CCCNC(=O)Cn1c(=O)n(CC2CCC(C(=O)NC)CC2)c(=O)c2sccc21` (stereo not drawn), 87% (inactive).
With `CCOC(=O)c1c(N)sc2c1CN(C(=O)OC)N(C(=O)OC)C2`, the survival is 112% (inactive).
`COc1ccc(CCn2c3c(c(=O)[nH]c2=O)C(NC(=O)c2ccccc2F)(C(F)(F)F)C(=O)N3)cc1OC` (stereo not drawn): the survival is 60% (inactive).
Under `CCNC(=O)CCSc1nnc(-c2ccc(O)cc2)o1` stands 95% (inactive); under `COc1ccc(CCNC(=O)CCc2c(C)nc3c4cccnc4nn3c2C)cc1OC`, 87% (inactive).
Under `CCc1c(CN2CCN(c3cccc(C)c3C)CC2)csc1C` stands 76% (inactive); under `Cc1ccccc1NC(=O)c1ccccc1NC(=O)c1ccccc1Cl`, 72% (inactive).
With `O=C(NCCCc1nc2ccccc2n1Cc1ccc(Cl)cc1)C1CCCCC1`, the survival was 64% (inactive).
Regarding `Cc1ccc(Nc2c(-c3cccnc3)nc3ccc(Br)cn23)cc1`, the survival is 80% (inactive).
To `CCCCOC(=O)c1ccc(Nc2nnc(-n3nc(C)cc3C)c3ccccc23)cc1` belongs 98% (inactive); to `CCCCN(C)C(=O)CN1C(=O)CCn2nc(-c3cn(C)c4ccccc34)cc21`, 117% (inactive); to `COc1cc(CCNC(=O)c2ccc3c(c2)c(C)c(C)n3Cc2cccc(C)c2)cc(OC)c1OC`, 80% (inactive).
To `CCCC12CN3CC(C)(CN(C1)C3c1cn(CC)c3ccccc13)C2=O` (stereo not drawn) belongs 83% (inactive); to `CCOc1ccc(CCNC(=O)CCCc2cc(-c3ccc(OCC)cc3)on2)cc1`, 92% (inactive); to `COc1ccccc1NC(=O)C1CCC(CNS(=O)(=O)c2ccc3c(c2)CC(C)N3C(C)=O)CC1` (stereo not drawn), 58% (inactive).
Under `CCC(C(=O)NCc1ccco1)n1nc(C)c2c(C)n(-c3ccc(C)cc3)nc2c1=O` (stereo not drawn) stands 73% (inactive); under `CCc1cccc(NC(=O)CSc2nc3ccccc3nc2N2CCCCC2)c1`, -6% (active).
Turning to `C=CCc1c(C)nc(SC)nc1Nc1ccc(C(=O)O)cc1`, the survival was 113% (inactive).
For `CC1=C(C(=O)Nc2ccccc2)C(c2ccc[nH]2)n2ncnc2N1` (stereo not drawn), the survival was 20% (active).
With `Cc1ccc(S(=O)(=O)Nc2ccc3c(c2)CCCN3C(=O)c2cccs2)cc1`, the survival was 75% (inactive).
Under `Cc1cccc(OCCSc2nnc(-c3cccs3)o2)c1` stands 58% (inactive); under `O=C(CN1C(=O)COc2ccc(S(=O)(=O)N3CCCC3)cc21)N1CCN(c2cccc(C(F)(F)F)c2)CC1`, 79% (inactive); under `COc1cc(NC(=O)CC2C(=O)N(c3cccc(C)c3)C(=O)N2Cc2cccs2)cc(OC)c1` (stereo not drawn), 66% (inactive).
To `COc1cccc(OC)c1C(=O)Nc1cccc(-c2cn3ccsc3n2)c1` belongs 82% (inactive); to `COc1ccc(Cl)cc1NC(=O)Cn1cc(S(=O)(=O)Cc2cccc(Cl)c2)c2ccccc21`, 83% (inactive); to `CC(C)c1ncc(C(O)c2cccc3ccccc23)n1C` (stereo not drawn), 56% (active).
To `COc1ccc(S(=O)(=O)c2cn(C)c3cc(N4CCOCC4)c(F)cc3c2=O)cc1` belongs 96% (inactive).
Regarding `CC(=O)N1CCc2cc(CNS(=O)(=O)c3ccc(Br)s3)ccc21`, the survival is 73% (inactive).
To `CC(=O)Nc1ccc(Nc2ncnc3sc4c(c23)CCCC4)cc1` belongs 76% (inactive); to `Cc1ccn2c(Nc3c(C)cccc3C)c(-c3ccc(Cl)s3)nc2c1`, 37% (active).
To `Oc1ccccc1-c1nc(-c2cccs2)c(-c2cccs2)[nH]1` belongs 0% (active).
To `CC(C)NC(=O)CSc1nc2ccccc2n1CC(=O)NC(C)C` belongs 96% (inactive); to `Cc1ccc(S(=O)(=O)C(CNC(=O)Cc2ccc(Cl)cc2)c2cccs2)cc1` (stereo not drawn), 85% (inactive).
For `COc1ccc(NC(=O)c2cccn2-c2nnc(N3CCCCC3)s2)c(OC)c1`, the survival was 98% (inactive).
To `Cc1nc2nc(SCC(=O)NCCc3ccc(Cl)cc3)nn2c(C)c1Cc1ccccc1` belongs 46% (active).
Regarding `O=C1C(c2nc3ccccc3[nH]2)=C(O)c2ccccc21`, the survival is 74% (inactive).
Under `Cc1ccc(C)c(NC(=O)Nc2csc3c2CCCC3)c1` stands 75% (inactive).
As for `CCN(C(=O)c1ccc(C(=O)N(CC)c2ccccc2C)cc1)c1ccccc1C`, the survival was 68% (inactive).
Consider `Cn1c(=O)oc2cc(S(=O)(=O)CCC(=O)NCc3ccccc3)ccc21`, for which the survival was 77% (inactive).
Under `O=C(Cn1c(=O)c(CNc2ccccc2)cc2cc3c(cc21)OCCO3)Nc1ccccc1Cl` stands 131% (inactive).
Under `CC(=O)c1ccc(NC(=O)c2cc(C3CC3)nc3c2c(C)nn3-c2ccc(C)cc2)cc1` stands 46% (active).
To `Cc1ccc(C)c(N2CCN(C(c3ccccc3)c3nnc(-c4ccccc4)o3)CC2)c1` (stereo not drawn) belongs -5% (active).
Take `CCSc1ccccc1C(=O)N1CCN(c2nc3ccccc3s2)CC1`: the survival is 92% (inactive).
Under `Cc1ccc(CCNS(=O)(=O)c2ccc3c(c2)C(C(C)C)C(=O)N3)cc1` (stereo not drawn) stands 116% (inactive); under `CCCCOC(=O)c1ccc(NC(=O)c2cc(=O)c3ccccc3o2)cc1`, 57% (inactive).
Consider `CC(C)(C)NC(=O)COc1ccc(CNc2ccc3c(c2)OCCO3)cc1`, for which the survival is 87% (inactive).
Under `CCOC(=O)c1c(C)oc2nc(C)nc(Nc3cc(C)cc(C)c3)c12` stands 89% (inactive); under `CCCn1c2ccccc2c2cnn(CC(=O)NCCCN3CCCCC3)c(=O)c21`, 94% (inactive); under `CCCOc1ccc(-c2nc3ccc(Br)cc3c(=O)o2)cc1`, 81% (inactive).
In the case of `CC1C(=O)Nc2ccc(S(=O)(=O)Nc3ccccc3Br)cc2NC1=O` (stereo not drawn), the survival was 90% (inactive).
To `Cc1ccc(NS(=O)(=O)c2ccc3nc(-c4ccccc4)[nH]c3c2)cc1Cl` belongs 6% (active); to `CCNC(=O)c1ccc(NC(=O)N2CCCCc3ccccc32)cc1`, 102% (inactive).
For `COc1cccc(-c2cc(C(=O)NCCc3ccc(OC)c(OC)c3)no2)c1`, the survival was 173% (inactive).
Under `CCc1ccc2oc(-c3cc(NC(=O)c4cccs4)ccc3Cl)nc2c1` stands 19% (active); under `CCN1C(=O)c2ccccc2Sc2ccc(NC(=O)Nc3cc(C)cc(C)c3)cc21`, 67% (inactive).
Under `Cc1ccc(Cn2nnc3c(=O)[nH]c(C4CCCN(C(=O)c5ccco5)C4)nc32)cc1` (stereo not drawn) stands 91% (inactive); under `CCOc1cc(C(=O)Nc2ccc(-c3nc4ncccc4o3)cc2C)cc(OCC)c1OCC`, 52% (active).
To `CCc1nn(CC(=O)NCCN(CC(C)C)CC(C)C)c(=O)c2cc3sc(C)cc3n12` belongs 68% (inactive).
For `CCN(CC)CCNC(=O)c1ccc(CSc2nc3ccncc3n2Cc2cccc(F)c2)cc1`, the survival was 92% (inactive).
To `CNS(=O)(=O)c1cn(CC(=O)Nc2ccc(F)cc2F)cc1S(=O)(=O)NC` belongs 0% (active); to `CCOC(=O)c1c(C)[nH]c(C)c1S(=O)(=O)N1CCC(C(=O)NCc2ccccc2)CC1`, 81% (inactive).
Consider `CCc1ccc2occ(CC(=O)Nc3c(C(=O)Nc4ccc(OC)cc4)oc4ccccc34)c2c1`, for which the survival is 84% (inactive).
To `CCc1ccccc1NC(=O)Cn1c(-c2nonc2N)nc2ccccc21` belongs 86% (inactive).
In the case of `O=C(Nc1ccc(F)cc1F)N1CCc2c(sc3c2CCCC3)C1c1ccc(F)cc1` (stereo not drawn), the survival was 93% (inactive).
Under `O=C(CCSCc1cnn(-c2ccccc2)c1-n1cccc1)NCc1ccccc1Cl` stands 54% (active); under `Cc1ccc(C(=O)NCC(c2ccco2)S(=O)(=O)c2cccs2)cc1C` (stereo not drawn), 102% (inactive).
To `O=C(NC1CC(=O)N(c2cccc(F)c2)C1)c1ccc(S(=O)(=O)N2CCOCC2)cc1` (stereo not drawn) belongs 76% (inactive); to `COc1cc2ccccc2cc1C(=O)Nc1ccc2oc(-c3cccc(C)c3)nc2c1`, 25% (active).
As to `CC(C)c1nc2ccc(C(=O)NCc3ccc(F)cc3)cc2o1`, the survival is 78% (inactive).
Under `CCOc1cc(Cl)c(S(=O)(=O)n2cc(C)nc2CC)cc1Cl` stands 3% (active).
